# In PubChem BioAssay (NCI):
# The panel holds about 83,000 compounds, 20% with a hit somewhere; the sample as a whole holds those more often.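 Single-dose data. Exposure time 48 hours. Values below 10 considered active.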 A number with no mark means an inactive call. Active and inactive are the calls of the source.
# Test system: A549/ATCC NSCLC
# Assay: NCI-60 one-dose screen, 48 h (100 = growth as untreated, 0 = no growth, -100 = all killed)
# Conditions: 10 µM unless noted
row,SMILES,growth
1,O=C(Nc1ccc2ncnc(Nc3cccc(C(F)(F)F)c3)c2c1)c1cccs1,32.4%
2,O=C1[C@@H](OS(=O)(=O)CC(F)(F)F)[C@H](c2ccc(F)cn2)N1c1cc2c3ccccc3ccc2c2ccccc12,82.5%
3,COc1cc2cc(c1Cl)N(C)C(=O)C[C@H](OC(=O)[C@H](C)N(C)C(=O)CCS)C[C@]1(C)O[C@H]1[C@H](C)[C@@H]1C[C@@](O)(NC(=O)O1)[C@H](OC)/C=C/C=C(\C)C2,16.3%
4,COc1cc(/C=C/C(=O)c2cccs2)ccc1OCc1ccc(Cl)nc1,99%
5,COc1cc(/C=C/C(=O)/C=C/c2cc3ccc(Cl)cc3[nH]c2=O)ccc1O,79.8%
6,COc1ccc(/C=C/C(=O)/C=C(/C=C/c2ccc(OC)c(OC)c2)OB(F)F)cc1OC,60.8%
7,COc1cc(/C=C/C(=O)/C=C/c2cc3ccc(Cl)cc3n(Cc3ccccc3)c2=O)ccc1O,-3.99% (active)
8,C=C(C)[C@@H]1CC[C@]2(C(=O)OCCCC[P+](c3ccccc3)(c3ccccc3)c3ccccc3)CC[C@]3(C)[C@H](CC[C@@H]4[C@@]5(C)CC[C@H](OC(=O)C(Cl)Cl)C(C)(C)[C@@H]5CC[C@]43C)[C@@H]12,0.629% (active)
9,COc1ccc(C(=S)c2cc(OC)c(OC)c(OC)c2)cc1OC(=O)CCl,21.2%
10,CNCc1cccc2c1OCCOCCOCCN(CCN1CCOCC1)S(=O)(=O)c1ccc(cc1)-c1cnc(N)c(n1)C(=O)N2,46.4%
11,COc1ccc2[nH]c(=O)c(/C=C/C(=O)/C=C/c3ccc(O)c(OC)c3)cc2c1,22.6%
12,Fc1ccc(N/N=C/c2ccc(-n3cccn3)cc2)cc1,93.7%
13,COc1cc(F)c(-c2nc3c(C)cccc3n2Cc2c(F)cccc2F)c(F)c1,69.1%
14,Cc1nc(C)c(C)nc1C,86.6%
15,Oc1ccc(CNNc2ccnc3c(O)cccc23)c2cccnc12,26.5%
16,N#Cc1ccc(N2Cc3cc(Cl)ccc3OC3=C2C(=O)N(Cc2ccccc2)C3=O)cc1,66.3%
17,CC(=O)OCC1SC(OC(C)=O)C(NC(=O)/C=C/CCl)C(OC(C)=O)C1OC(C)=O (configuration not stated),89.1%
18,S=C(Nc1ccccc1)c1ccccn1,91.7%
19,COc1cc(C(C)c2ccc3c(ccn3C)c2)cc(OC)c1OC (configuration not stated),16.3%

row,SMILES,growth
1,COc1cc(C2=NN(C(C)=O)C(c3cccc(Nc4ccnc5cc(C(F)(F)F)ccc45)c3)C2)cc(OC)c1OC (configuration not stated),53.1%
2,CC(C)CSc1nc(Nc2ccccc2)c(C#N)c(-c2ccc(F)cc2)n1,21.4%
3,C[C@H]1[C@H](C)CC[C@]2(C(=O)OCCCC[P+](c3ccccc3)(c3ccccc3)c3ccccc3)CC[C@]3(C)C(=CC[C@@H]4[C@@]5(C)CC[C@H](OC(=O)C(Cl)Cl)C(C)(C)[C@@H]5CC[C@]43C)[C@H]12,-41.9% (active)
4,CC(/C=C/c1ccccc1)=N/NC(=O)c1ccncc1,93.4%
5,O=C(O)c1cn(C2CC2)c2cc(N3CCN(C(=O)CSc4nnc(-c5ccc(Cl)cc5)n4-c4ccccc4)CC3)c(F)cc2c1=O,94.3%
6,C1=CC2=CC=C3C=CC=C4C(c5nc6c7ccccc7c7ccccc7c6[nH]5)=CC(=C1)C2C34 (configuration not stated),89.7%
7,Nc1c(C(=O)Nc2ccccc2)sc2nc3c(cc12)CN(C(=O)OCc1ccccc1)CC3,50.2%
8,Cc1cccc(C)c1NC(=O)CN(CC(C)C)CC(O)COc1ccccc1 (configuration not stated),90.6%
9,C=C(C)[C@@H]1CCC=C2CC[C@]3(C)[C@H](CC[C@@H]4[C@@]5(C)CCCNC(C)(C)[C@@H]5CC[C@]43C)[C@H]21,13%
10,COC(=O)/C=C/c1cc(OC(C)=O)c2c(c1)C(C(=O)OC)C(c1ccc(OC(C)=O)c(OC(C)=O)c1)O2 (configuration not stated),37.4%
11,COc1ccc(-c2[nH]c3ccccc3c2C=C(C#N)C#N)cc1,5.94% (active)
12,COc1ccc(-c2nnc(N3CCN(C(=O)CN4CCN(c5ccccc5)CC4)CC3)nc2-c2ccc(OC)cc2)cc1,28%
13,O=c1[nH]c2ccccc2cc1-c1nc2ccc(Cl)cc2[nH]1,40.1%
14,O=C(NC[C@H](O)CN1CCc2ccccc2C1)c1cc(NC2COC2)ncn1,93.4%
15,COC1=CC2C=C(C3N(c4ccccc4)NC(=O)[C@@H]4CCCN34)C(=O)NC2C=C1 (some centres not stated),107%
16,C#C[C@@]1(O)[C@@H](CO)O[C@@H](n2cc(-c3ccco3)c3c(N)ncnc32)[C@@H]1O,68.5%
17,Cc1[nH]c(N=Nc2ccccc2)nc1N=Nc1ccccc1,27%
18,COc1ccc(Nc2nc(SCC(C)C)nc(-c3ccc(F)cc3)c2C#N)cc1,62.5%
